Our source for the binding signal values is article PMC7862700, “An all-to-all approach to the identification of sequence-specific readers for epigenetic DNA modifications on cytosine”.

Experiment in all cases: DAPPL (digital affinity profiling via proximity ligation, sequencing); 10 mM Tris-HCl pH 7.5, 50 mM NaCl, 1 mM DTT, 4% glycerol, room temperature, 30 min; GST-TFs on glutathione beads, 16-mer random dsDNA library, 0.1% formaldehyde crosslink after washing; high values mean tight binding
In one experiment the target is T1, FEV (Homo sapiens, UniProt Q99581 1-238).
T1 sequence: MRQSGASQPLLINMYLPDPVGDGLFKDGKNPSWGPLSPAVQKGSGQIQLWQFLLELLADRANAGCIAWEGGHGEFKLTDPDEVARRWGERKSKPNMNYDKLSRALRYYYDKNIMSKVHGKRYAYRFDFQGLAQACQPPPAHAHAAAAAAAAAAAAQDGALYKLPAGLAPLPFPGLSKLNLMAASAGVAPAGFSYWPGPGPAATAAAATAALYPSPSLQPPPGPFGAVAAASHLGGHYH
The conditions noted are these: protein: recombinant; tags: N-terminal GST; dsDNA, one strand shown. The method in brief: (§1)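 Binding signal is given per hexamer as its read frequency for a factor divided by its frequency in the tag-only sample. GST-fused human transcription factors were expressed in yeast, captured on glutathione beads, barcoded with DNA and pooled with that sample, then incubated with 200 nmole of a 16-mer random double-stranded DNA library in Tris/NaCl/DTT/glycerol buffer for 30 min at room temperature. The pools were then washed, crosslinked, proximity-ligated, amplified by PCR and sequenced on an Illumina NextSeq500.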

The target in the next experiment is ETV5 (Homo sapiens, UniProt P41161 1-510). The conditions noted are these: protein: recombinant; tags: N-terminal GST; dsDNA, one strand shown. The method in brief: as §1
Another experiment concerns the target HSF1 (Homo sapiens, UniProt Q00613 1-529). The settings on record: protein: recombinant; tags: N-terminal GST; chain copies: 3; dsDNA, one strand shown. The method in brief:
as §1

The target of a further experiment is T2, SPIC (Homo sapiens, UniProt Q8N5J4 1-248).
T2 sequence: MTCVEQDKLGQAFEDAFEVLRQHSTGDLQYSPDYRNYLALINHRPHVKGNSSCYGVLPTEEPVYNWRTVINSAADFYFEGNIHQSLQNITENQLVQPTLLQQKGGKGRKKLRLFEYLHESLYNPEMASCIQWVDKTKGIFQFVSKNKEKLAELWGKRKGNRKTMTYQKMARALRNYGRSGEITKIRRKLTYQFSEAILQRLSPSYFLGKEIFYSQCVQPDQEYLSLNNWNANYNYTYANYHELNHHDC
The settings on record: protein: recombinant; tags: N-terminal GST; dsDNA, one strand shown. In a few lines:
as §1

The target of another experiment is ELF4 (Homo sapiens, UniProt Q99607 1-663). The conditions noted are these: protein: recombinant; tags: N-terminal GST; dsDNA, one strand shown. In a few lines: as §1
In the next experiment the target is T3, ELK4 (Homo sapiens, UniProt P28324-2 1-405).
T3 sequence: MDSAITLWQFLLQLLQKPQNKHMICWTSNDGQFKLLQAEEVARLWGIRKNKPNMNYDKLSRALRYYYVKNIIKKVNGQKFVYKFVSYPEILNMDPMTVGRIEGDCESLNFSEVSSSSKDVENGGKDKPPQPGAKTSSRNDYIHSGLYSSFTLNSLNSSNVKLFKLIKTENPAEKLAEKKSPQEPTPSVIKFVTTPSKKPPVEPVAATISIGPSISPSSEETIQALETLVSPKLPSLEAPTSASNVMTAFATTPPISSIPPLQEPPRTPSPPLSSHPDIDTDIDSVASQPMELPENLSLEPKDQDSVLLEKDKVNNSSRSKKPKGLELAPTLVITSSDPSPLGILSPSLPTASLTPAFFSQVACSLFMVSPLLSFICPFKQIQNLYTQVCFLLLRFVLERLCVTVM
The conditions noted are these: protein: recombinant; tags: N-terminal GST; dsDNA, one strand shown. The method in brief:
as §1

A further experiment has as its target T4, ETV2 (Homo sapiens, UniProt O00321 1-342).
T4 sequence: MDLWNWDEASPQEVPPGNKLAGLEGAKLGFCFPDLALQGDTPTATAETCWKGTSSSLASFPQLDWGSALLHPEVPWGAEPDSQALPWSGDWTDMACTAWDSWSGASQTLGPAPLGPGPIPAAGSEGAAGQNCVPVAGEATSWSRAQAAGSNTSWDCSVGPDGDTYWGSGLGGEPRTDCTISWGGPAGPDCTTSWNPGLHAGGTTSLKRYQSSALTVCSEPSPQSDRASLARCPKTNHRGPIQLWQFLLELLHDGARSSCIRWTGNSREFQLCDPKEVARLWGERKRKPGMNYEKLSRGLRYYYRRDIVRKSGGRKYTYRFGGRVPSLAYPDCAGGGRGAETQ
The conditions noted are these: protein: recombinant; tags: N-terminal GST; dsDNA, one strand shown. In a few lines: as §1

In a further experiment the target is T5, ELF3 (Homo sapiens, UniProt P78545 1-371).
T5 sequence: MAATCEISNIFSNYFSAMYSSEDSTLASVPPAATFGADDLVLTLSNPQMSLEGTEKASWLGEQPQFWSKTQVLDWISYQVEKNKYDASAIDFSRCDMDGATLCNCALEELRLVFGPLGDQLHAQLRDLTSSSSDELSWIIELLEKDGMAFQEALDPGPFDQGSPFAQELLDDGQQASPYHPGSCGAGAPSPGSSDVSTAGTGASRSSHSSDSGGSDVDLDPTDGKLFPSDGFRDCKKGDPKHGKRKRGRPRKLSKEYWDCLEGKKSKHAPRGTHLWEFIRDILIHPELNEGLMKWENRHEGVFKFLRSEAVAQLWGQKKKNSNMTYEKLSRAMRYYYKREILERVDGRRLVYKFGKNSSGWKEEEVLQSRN
The settings on record: protein: recombinant; tags: N-terminal GST; dsDNA, one strand shown. The method in brief: as §1

The target of a further experiment is CRX (Homo sapiens, UniProt O43186 1-299). The settings on record: protein: recombinant; tags: N-terminal GST; dsDNA, one strand shown. The method in brief: as §1
The next experiment addresses ETV1 (Homo sapiens, UniProt P50549 1-477). The settings on record: protein: recombinant; tags: N-terminal GST; dsDNA, one strand shown. In a few lines:
as §1

A further experiment concerns the target T6, ERF (Homo sapiens, UniProt P50548 1-548).
T6 sequence: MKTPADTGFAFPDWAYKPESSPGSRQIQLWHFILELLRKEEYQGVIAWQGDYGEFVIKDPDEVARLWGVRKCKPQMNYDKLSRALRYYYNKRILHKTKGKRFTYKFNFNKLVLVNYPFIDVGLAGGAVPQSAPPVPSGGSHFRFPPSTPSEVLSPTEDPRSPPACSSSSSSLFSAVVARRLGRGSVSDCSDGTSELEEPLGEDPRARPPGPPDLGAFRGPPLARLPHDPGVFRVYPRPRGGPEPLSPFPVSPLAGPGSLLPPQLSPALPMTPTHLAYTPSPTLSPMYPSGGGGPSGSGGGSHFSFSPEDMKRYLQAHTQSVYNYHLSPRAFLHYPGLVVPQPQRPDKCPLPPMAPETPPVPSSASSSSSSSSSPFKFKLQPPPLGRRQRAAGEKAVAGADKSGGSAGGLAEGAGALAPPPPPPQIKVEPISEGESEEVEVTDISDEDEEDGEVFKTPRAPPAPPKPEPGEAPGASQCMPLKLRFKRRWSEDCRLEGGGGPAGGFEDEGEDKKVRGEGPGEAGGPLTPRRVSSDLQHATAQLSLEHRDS
The settings on record: protein: recombinant; tags: N-terminal GST; dsDNA, one strand shown. In a few lines:
as §1

The next experiment addresses T7, ETV3L (Homo sapiens, UniProt Q6ZN32 1-361).
T7 sequence: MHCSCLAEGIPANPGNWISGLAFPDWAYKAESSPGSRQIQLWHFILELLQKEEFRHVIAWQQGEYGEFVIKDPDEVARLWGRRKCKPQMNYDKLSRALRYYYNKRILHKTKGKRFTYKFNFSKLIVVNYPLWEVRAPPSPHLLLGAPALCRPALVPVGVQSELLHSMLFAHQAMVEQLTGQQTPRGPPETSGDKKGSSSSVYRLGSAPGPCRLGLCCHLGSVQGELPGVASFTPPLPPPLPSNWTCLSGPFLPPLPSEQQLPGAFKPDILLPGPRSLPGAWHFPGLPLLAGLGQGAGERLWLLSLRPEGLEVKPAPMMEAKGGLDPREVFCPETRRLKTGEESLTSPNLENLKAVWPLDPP
The settings on record: protein: recombinant; tags: N-terminal GST; dsDNA, one strand shown. The method in brief:
as §1

In another experiment the target is T8, ETS2 (Homo sapiens, UniProt P15036 1-469).
T8 sequence: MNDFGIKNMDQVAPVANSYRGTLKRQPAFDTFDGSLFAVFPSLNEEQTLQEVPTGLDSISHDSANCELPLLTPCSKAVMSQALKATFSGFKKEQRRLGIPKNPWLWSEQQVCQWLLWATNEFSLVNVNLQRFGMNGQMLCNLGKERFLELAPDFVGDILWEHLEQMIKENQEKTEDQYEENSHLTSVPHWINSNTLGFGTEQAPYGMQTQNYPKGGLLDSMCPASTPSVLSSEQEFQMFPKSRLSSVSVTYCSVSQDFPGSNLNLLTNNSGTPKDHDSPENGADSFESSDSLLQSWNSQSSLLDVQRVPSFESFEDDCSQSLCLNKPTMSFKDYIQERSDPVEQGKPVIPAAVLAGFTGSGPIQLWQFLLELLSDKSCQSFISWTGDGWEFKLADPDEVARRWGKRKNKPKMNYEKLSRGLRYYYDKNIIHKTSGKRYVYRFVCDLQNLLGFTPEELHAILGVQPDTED
The settings on record: protein: recombinant; tags: N-terminal GST; dsDNA, one strand shown. In a few lines: as §1

Another experiment addresses T9, SPDEF (Homo sapiens, UniProt O95238 1-335).
T9 sequence: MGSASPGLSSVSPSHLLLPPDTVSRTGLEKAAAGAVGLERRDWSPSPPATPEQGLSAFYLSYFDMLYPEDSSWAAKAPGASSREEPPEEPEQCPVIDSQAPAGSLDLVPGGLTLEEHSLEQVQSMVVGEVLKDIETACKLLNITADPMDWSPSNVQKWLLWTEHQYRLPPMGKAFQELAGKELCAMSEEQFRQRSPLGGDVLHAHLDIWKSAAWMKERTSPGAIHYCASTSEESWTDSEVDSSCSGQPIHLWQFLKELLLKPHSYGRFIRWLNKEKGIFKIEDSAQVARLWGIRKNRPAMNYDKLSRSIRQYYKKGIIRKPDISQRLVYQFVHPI
The conditions noted are these: protein: recombinant; tags: N-terminal GST; dsDNA, one strand shown. In a few lines: as §1

Another experiment concerns the target T10, ETV7 (Homo sapiens, UniProt Q9Y603 1-341).
T10 sequence: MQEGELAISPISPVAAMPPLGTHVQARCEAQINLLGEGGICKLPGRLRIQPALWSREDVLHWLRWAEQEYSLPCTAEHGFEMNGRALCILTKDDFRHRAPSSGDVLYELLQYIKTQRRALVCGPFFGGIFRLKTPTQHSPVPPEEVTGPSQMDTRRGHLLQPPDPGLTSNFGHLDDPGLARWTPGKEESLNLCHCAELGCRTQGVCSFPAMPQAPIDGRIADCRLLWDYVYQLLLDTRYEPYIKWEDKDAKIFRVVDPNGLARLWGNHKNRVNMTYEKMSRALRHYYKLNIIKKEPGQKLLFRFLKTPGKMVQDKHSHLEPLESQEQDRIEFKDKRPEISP
The settings on record: protein: recombinant; tags: N-terminal GST; dsDNA, one strand shown. In a few lines:
as §1

Another experiment addresses T11, ELF5 (Homo sapiens, UniProt Q9UKW6-2 1-255).
T11 sequence: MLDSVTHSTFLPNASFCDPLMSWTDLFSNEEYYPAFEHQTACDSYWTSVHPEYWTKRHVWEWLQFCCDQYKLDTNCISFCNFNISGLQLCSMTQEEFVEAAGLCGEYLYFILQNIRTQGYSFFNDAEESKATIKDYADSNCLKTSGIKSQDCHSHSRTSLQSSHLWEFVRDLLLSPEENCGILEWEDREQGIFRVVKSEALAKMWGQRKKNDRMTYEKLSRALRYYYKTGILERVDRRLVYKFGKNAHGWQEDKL
The settings on record: protein: recombinant; tags: N-terminal GST; dsDNA, one strand shown. In a few lines:
as §1

In another experiment the target is T12, ETV3 (Homo sapiens, UniProt P41162-2 1-143).
T12 sequence: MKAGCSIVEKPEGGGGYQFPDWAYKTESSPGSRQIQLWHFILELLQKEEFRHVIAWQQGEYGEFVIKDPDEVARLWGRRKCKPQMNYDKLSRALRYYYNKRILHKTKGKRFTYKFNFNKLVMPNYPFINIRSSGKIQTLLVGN
The settings on record: protein: recombinant; tags: N-terminal GST; dsDNA, one strand shown. In a few lines:
as §1

In the next experiment the target is ETV6 (Homo sapiens, UniProt P41212 1-452). The settings on record: protein: recombinant; tags: N-terminal GST; dsDNA, one strand shown. In a few lines: as §1
Chain of ETV6 (P41212 whole entry): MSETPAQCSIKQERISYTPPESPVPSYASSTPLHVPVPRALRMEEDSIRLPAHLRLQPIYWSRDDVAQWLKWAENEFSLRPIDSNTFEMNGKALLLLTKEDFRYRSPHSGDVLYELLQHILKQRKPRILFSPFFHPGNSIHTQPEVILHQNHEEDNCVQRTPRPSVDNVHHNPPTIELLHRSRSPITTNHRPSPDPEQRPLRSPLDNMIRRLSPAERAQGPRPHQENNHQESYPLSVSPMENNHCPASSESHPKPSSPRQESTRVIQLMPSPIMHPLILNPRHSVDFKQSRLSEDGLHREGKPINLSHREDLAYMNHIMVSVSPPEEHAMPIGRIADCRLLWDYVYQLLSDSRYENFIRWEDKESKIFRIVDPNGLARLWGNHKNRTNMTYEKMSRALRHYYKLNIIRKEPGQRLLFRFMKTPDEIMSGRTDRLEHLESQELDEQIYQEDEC

Chain of CRX (O43186 whole entry): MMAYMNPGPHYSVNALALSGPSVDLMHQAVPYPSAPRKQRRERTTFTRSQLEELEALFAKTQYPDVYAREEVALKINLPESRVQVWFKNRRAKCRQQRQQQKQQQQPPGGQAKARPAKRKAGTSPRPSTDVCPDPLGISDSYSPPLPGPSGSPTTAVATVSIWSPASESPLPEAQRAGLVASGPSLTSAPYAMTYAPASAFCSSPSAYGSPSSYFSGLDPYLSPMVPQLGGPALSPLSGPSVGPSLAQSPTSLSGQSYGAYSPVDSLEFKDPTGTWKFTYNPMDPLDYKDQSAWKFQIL
Chain of ETV5 (P41161 whole entry): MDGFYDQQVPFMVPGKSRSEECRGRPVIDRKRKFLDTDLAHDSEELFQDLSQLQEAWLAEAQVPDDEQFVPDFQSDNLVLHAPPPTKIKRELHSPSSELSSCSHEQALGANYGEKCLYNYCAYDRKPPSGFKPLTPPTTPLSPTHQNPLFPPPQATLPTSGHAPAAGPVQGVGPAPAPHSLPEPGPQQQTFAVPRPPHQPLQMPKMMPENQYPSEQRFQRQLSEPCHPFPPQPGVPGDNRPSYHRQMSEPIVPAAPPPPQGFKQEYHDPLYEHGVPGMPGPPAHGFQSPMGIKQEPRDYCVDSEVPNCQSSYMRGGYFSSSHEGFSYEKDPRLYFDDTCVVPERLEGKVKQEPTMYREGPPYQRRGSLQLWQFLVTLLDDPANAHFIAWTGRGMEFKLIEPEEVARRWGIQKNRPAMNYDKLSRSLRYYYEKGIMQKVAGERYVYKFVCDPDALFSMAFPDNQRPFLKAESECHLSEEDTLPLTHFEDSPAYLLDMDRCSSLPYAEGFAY
Chain of HSF1 (Q00613 whole entry): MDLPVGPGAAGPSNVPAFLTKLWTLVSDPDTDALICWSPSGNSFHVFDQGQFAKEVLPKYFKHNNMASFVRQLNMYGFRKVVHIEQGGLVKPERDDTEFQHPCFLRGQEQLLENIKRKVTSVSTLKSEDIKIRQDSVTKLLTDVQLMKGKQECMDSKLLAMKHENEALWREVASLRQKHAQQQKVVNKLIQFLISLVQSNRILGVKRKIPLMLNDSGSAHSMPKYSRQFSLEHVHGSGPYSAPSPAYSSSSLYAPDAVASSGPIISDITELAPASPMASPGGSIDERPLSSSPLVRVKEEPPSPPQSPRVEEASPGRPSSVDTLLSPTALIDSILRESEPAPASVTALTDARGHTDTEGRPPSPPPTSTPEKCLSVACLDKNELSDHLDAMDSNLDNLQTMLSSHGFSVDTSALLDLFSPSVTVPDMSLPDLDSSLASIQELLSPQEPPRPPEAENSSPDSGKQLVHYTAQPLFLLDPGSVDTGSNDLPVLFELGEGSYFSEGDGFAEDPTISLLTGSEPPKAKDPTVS
Chain of ELF4 (Q99607 whole entry): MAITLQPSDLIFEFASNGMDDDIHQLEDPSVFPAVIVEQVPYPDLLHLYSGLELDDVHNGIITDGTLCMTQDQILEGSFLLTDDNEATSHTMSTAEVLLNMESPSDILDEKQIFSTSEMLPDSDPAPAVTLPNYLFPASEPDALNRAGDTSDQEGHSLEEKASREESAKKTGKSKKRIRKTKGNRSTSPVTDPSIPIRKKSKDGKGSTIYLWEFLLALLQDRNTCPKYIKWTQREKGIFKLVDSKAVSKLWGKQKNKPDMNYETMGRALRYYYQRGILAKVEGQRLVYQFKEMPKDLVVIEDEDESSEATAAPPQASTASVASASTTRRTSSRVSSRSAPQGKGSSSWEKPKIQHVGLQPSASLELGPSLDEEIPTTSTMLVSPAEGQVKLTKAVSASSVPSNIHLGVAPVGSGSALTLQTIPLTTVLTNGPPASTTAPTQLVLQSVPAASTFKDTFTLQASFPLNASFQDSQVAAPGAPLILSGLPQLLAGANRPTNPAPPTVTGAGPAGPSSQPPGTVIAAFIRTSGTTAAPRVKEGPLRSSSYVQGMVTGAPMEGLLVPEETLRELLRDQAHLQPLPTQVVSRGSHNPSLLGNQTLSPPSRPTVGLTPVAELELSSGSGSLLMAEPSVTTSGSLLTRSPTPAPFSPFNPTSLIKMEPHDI
Chain of ETV1 (P50549 whole entry): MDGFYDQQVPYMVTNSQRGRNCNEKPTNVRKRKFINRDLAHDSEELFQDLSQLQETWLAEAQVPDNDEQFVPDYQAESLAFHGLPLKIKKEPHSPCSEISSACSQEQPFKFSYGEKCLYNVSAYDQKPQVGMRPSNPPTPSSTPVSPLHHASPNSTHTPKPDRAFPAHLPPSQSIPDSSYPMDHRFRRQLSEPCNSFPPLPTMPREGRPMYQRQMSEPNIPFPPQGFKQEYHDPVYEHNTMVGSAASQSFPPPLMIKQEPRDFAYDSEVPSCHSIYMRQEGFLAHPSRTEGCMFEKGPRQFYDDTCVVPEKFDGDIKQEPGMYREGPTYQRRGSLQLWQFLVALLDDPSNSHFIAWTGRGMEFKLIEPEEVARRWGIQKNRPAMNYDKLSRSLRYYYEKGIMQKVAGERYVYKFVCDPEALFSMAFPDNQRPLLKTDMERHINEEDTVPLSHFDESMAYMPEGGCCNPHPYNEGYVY

Turning to GGGCCT, the binding signal with FEV was 1.11 fold enrichment (6-mer frequency, TF over GST control); with ETV5, 1.27 fold enrichment (6-mer frequency, TF over GST control); with HSF1, 1.1 fold enrichment (6-mer frequency, TF over GST control); in the experiment with SPIC, 1.13 fold enrichment (6-mer frequency, TF over GST control); in the experiment with ELF4, 1.24 fold enrichment (6-mer frequency, TF over GST control); with ELK4, 1.3 fold enrichment (6-mer frequency, TF over GST control). The binding signal in the experiment with ETV2 was 1.05 fold enrichment (6-mer frequency, TF over GST control); with ELF3 it was 1.19 fold enrichment (6-mer frequency, TF over GST control); with CRX it was 1.07 fold enrichment (6-mer frequency, TF over GST control); with ETV1, 1.31 fold enrichment (6-mer frequency, TF over GST control); with ERF, 1.37 fold enrichment (6-mer frequency, TF over GST control); with ETV3L, 1.21 fold enrichment (6-mer frequency, TF over GST control). Besides, the binding signal in the experiment with ETS2 was 1.21 fold enrichment (6-mer frequency, TF over GST control); with SPDEF, 1.24 fold enrichment (6-mer frequency, TF over GST control); with ETV7, 1.24 fold enrichment (6-mer frequency, TF over GST control); in the experiment with ELF5, 1.17 fold enrichment (6-mer frequency, TF over GST control); with ETV3, 1.21 fold enrichment (6-mer frequency, TF over GST control); with ETV6, 1.21 fold enrichment (6-mer frequency, TF over GST control).
